Source: PubChem BioAssay (Tox21)
Records with an inconclusive call do not appear. Calls of active or inactive are those of the source. Unless noted, the call rests on the fitted dose curve.

How the values were obtained:
[1] = qHTS assay to identify small molecule antagonists of the vitamin D receptor (VDR) signaling pathway - cell viability counter screen (AID 743225; active means well fitted curve in the direction sought with a large enough effect in the repeat runs; an effect the other way counts as inactive or inconclusive; further: nearly all actives have a fitted effect of over 50% in size; further: potency means the concentration at half of the fitted maximal effect)
Method in brief: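 VDR-UAS-bla HEK 293T cells were plated and incubated 4 h at 37C, then dosed with compound plus 3 nM (final) 1-alpha,25-dihydroxyvitamin D3 for 16 h. After the 2 h beta-lactamase read, viability in the same wells was read as CellTiter-Glo luminescence after 30 min at room temperature.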

[2] = qHTS assay to identify small molecule agonists of the NFkB signaling pathway (AID 1159509; active means well fitted curve in the direction sought with a large enough effect in the signal ratio in the repeat runs, not every such curve was filed as active; the % refers to the signal ratio; further: series mostly up to about 61 µM)
Method in brief: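 Pathway activation was measured in ME-180 cells stably expressing beta-lactamase under NF-kB response element control. Substrate cleavage was read as the 460/530 nm emission shift after 5 hr compound incubation.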

[3] = qHTS assay to identify small molecule agonists of the NFkB signaling pathway - cell viability counter screen (AID 1159515); further: nearly all actives have a fitted effect of over 55% in size; further: potency means the concentration at half of the fitted maximal effect
Method in brief: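 Counter screen run alongside the NFkB-bla agonist assay: ME-180 reporter cells exposed to compounds for 5 hr, then lysed with CellTiter-Glo in the same wells. Luminescence, read after 30 min, reflects viable cells.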

[4] = qHTS assay to identify small molecule agonists of the endoplasmic reticulum stress response signaling pathway (AID 1159516; active means well fitted activation curve with a large enough effect in the signal ratio in the repeat runs, not every such curve was filed as active; the % refers to the signal ratio)
Method in brief: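 For this screen, HeLa cells stably carrying beta-lactamase under the ER stress response element received test compounds, positive controls or DMSO for 5 hr at 37 C; B/G FRET substrate was then added and dual-wavelength emission recorded.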

[5] = qHTS assay to identify small molecule antagonists of the retinoid-related orphan receptor gamma (ROR-gamma) signaling pathway - cell viability counter screen (AID 1159520; active means well fitted curve in the direction sought with a large enough effect in the repeat runs; an effect the other way counts as inactive or inconclusive; further: nearly all actives have a fitted effect of over 50% in size)
Method in brief: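 Tet-on ROR gamma CHO cells were given compounds for 2 hr, then doxycycline hyclate at 1 uM final, and incubated 16 hr at 37 C. Viability was measured as ATP content by CellTiter-Glo luminescence.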

[6] = molecular target: Nuclear receptor ROR-gamma (Homo sapiens) (UniProt P51449); assay: qHTS assay to identify small molecule antagonists of the retinoid-related orphan receptor gamma (ROR-gamma) signaling pathway (AID 1159521; active means well fitted curve in the direction sought with a large enough effect in the repeat runs; an effect the other way counts as inactive or inconclusive; further: nearly all actives have a fitted effect of over 50% in size; further: potency means the concentration at half of the fitted maximal effect)
Method in brief: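 Tet-on ROR-gamma CHO cells with ROR response element-luciferase reporter; compounds added 2 hr before 1 uM doxycycline induction, then 16 hr at 37 C. Antagonism scored as decreased ONE-Glo luminescence.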

[7] = qHTS assay to identify small molecule agonists of the AP-1 signaling pathway - cell viability counter screen (AID 1159525); further: nearly all actives have a fitted effect of over 55% in size
Method in brief: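 Same-well cytotoxicity counter screen of the Tox21 10K library in ME-180 cells. The readout is ATP-dependent luminescence after 5 h compound treatment. Data are normalised to DMSO and tetra n-octyl ammonium bromide controls.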

[8] = qHTS assay to identify small molecule agonists of the AP-1 signaling pathway (AID 1159526)
[9] = molecular target: Retinoic acid receptor RXR-alpha (Homo sapiens) (UniProt P19793); assay: qHTS assay to identify small molecule agonists of the RXR signaling pathway (AID 1159527); further: nearly all actives have a fitted effect of over 35% in size; further: potency means the concentration at half of the fitted maximal effect
Sequence of Retinoic acid receptor RXR-alpha (Homo sapiens) (P19793 whole entry, looked up): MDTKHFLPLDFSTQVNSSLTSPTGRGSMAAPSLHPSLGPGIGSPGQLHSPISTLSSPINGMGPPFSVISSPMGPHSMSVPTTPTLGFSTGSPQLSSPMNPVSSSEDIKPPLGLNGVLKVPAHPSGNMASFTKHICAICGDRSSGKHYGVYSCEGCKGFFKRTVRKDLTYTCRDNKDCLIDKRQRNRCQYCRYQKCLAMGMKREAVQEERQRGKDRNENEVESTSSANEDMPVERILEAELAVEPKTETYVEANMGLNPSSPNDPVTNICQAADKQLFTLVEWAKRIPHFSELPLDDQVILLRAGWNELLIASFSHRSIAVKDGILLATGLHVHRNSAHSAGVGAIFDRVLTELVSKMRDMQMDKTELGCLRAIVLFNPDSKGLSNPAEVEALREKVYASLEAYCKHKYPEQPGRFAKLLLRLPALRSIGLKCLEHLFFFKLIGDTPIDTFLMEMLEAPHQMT
Method in brief: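 GeneBLAzer RXR-alpha-UAS-bla HEK 293T cells in 2% charcoal-stripped FBS medium were exposed to compounds for 16 hr at 37 C in agonist mode. Beta-lactamase reporter read as 460/530 nm FRET ratio after 2 hr substrate loading.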

Measured: Potency

CC(C)C(=O)OCCOc1ccccc1
not listed: [9]
inactive: all other assays above

CC(C)Cc1ccc(CC(=O)O)cc1
not listed: [8]
inactive: all other assays above

COc1ccc(-c2cc(C(F)F)nn2-c2ccc(S(N)(=O)=O)cc2)cc1F
not listed: [9]
inactive: all other assays above

COc1cc(C(C)=O)ccc1OCCCN1CCC(c2noc3cc(F)ccc23)CC1
not listed: [8] | [9]
inactive: all other assays above

CC(C)(O)c1coc(S(=O)(=O)NC(=O)Nc2c3c(cc4c2CCC4)CCC3)c1
not listed: [9]
inactive: all other assays above

[Cl][Nd]([Cl])[Cl]
not listed: [7]
inactive: all other assays above

CC(=O)N[C@@H](Cc1ccc(O)cc1)C(=O)O
not listed: [5]
inactive: all other assays above

COC(CC(C)CCCC(C)(C)O)OC (stereo not drawn)
not listed: [5]
inactive: all other assays above

C=CC(=O)O
not listed: [5]
inactive: all other assays above

O=S(=O)(Cl)c1c(Cl)cccc1Cl
not listed: [7]
inactive: all other assays above

CN1CCCN(C(c2ccccc2)c2ccc(Cl)cc2)CC1 (stereo not drawn)
active: [1] 21.3 µM | [3] 12 µM | [6] 26.6 µM
inactive: [2] | [4] | [5]

O=C1CC[C@@H](C(=O)O)N1
not listed: [6] | [7]
inactive: all other assays above

CC[C@H]1OC(=O)[C@H](C)[C@@H](O[C@H]2C[C@@](C)(OC)[C@@H](O)[C@H](C)O2)[C@H](C)[C@@H](O[C@@H]2O[C@H](C)C[C@H](N(C)C)[C@H]2O)[C@](C)(O)C[C@@H](C)/C(=N\OCOCCOC)[C@H](C)[C@@H](O)[C@]1(C)O
not listed: [1] | [5] | [7]
inactive: all other assays above

CCOc1ncc(F)c(=O)[nH]1
not listed: [6]
inactive: all other assays above

C1CCCCC1
not listed: [6]
inactive: all other assays above

C[C@@H]1[C@H](O)[C@@H](C)/C=C/C=C\C=C\C=C\C=C\C=C\C=C\[C@H](O[C@@H]2O[C@H](C)[C@@H](O)[C@H](N)[C@@H]2O)C[C@@H]2O[C@](O)(C[C@@H](O)C[C@@H](O)[C@H](O)CC[C@@H](O)C[C@@H](O)CC(=O)O[C@H]1C)C[C@H](O)[C@H]2C(=O)O (stereo in doubt)
not listed: [6] | [8]
inactive: all other assays above

C=C(C)c1ccccc1
not listed: [6] | [9]
inactive: all other assays above

Nc1ccn([C@H]2CS[C@@H](CO)O2)c(=O)n1
not listed: [1] | [5] | [7]
inactive: all other assays above

COc1ccc(-c2cc(=S)ss2)cc1
not listed: [5] | [8] | [9]
inactive: all other assays above

CC1=C2[C@@H]([C@H](C)CC[C@H]2/C=C(\C)C(=O)O)[C@H](O)C1
not listed: [7] | [9]
inactive: all other assays above

CCC(CO)(CO)CO
not listed: [7]
inactive: all other assays above

Nc1cccc2c(N)cccc12
inactive: [2] | [3] | [4] | [6]

CCNc1nc(N)nc(Cl)n1
active: [9] 5.49 µM
not listed: [6]
inactive: all other assays above

CCN(Cc1cccc(S(=O)(=O)O)c1)c1ccc(C(=C2C=CC(=[N+](CC)Cc3cccc(S(=O)(=O)O)c3)C=C2)c2ccc(O)cc2S(=O)(=O)[O-])cc1
inactive: [2] | [4] | [8] | [9]
active: [3] 26.5 µM | [6] 14.8 µM

O=C(C(=O)c1ccco1)c1ccco1
not listed: [5]
inactive: all other assays above

Cc1ccc(N(CCO)CCO)cc1
not listed: [6]
inactive: all other assays above

CCCCCCCCCCCSCC(=O)O
active: [1] 21.9 µM
not listed: [6] | [9]
inactive: all other assays above

O[C@@H](CNC[C@H](O)[C@H]1CCc2cc(F)ccc2O1)[C@@H]1CCc2cc(F)ccc2O1
active: [1] 21.3 µM | [6] 23.7 µM
not listed: [5] | [9]
inactive: all other assays above
